Assay results taken from PubChem BioAssay (NCATS).
Records with an inconclusive call do not appear. Active and inactive are the calls of the source. Calls come from the whole dose curve; as a rule, active = well fitted inhibition curve with a large enough effect; inconclusive = small, poorly fitted or top-dose-only effect; inactive = flat fitted curve, though single readings scatter.

Test system: CRL-7250
Assay: qHTS assay to identify novel small-molecules to repurpose for Merkel cell carcinoma treatment (AID 1296009); note: nearly all actives have a fitted effect of over 60% in size
Settings: MCC and control cell lines, CellTiter-Glo viability, 72 h; series mostly up to 92 µM; activity change, negative = cytotoxicity: at the top concentration
Outline: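 Cells were incubated with compound for 72 hr at 37 degree celsius before CellTiter-Glo addition. Luminescence was normalized with no-cell wells as full cytotoxicity and DMSO as baseline.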

| SMILES | outcome |
| --- | --- |
| Cc1ccc([C@@H]2CC=C(C(=O)O)[C@H](c3ccc(C(C)(C)C)cc3)N2S(=O)(=O)c2ccc(C)cc2)cc1 | inactive |
| CC1(C)C2CC=C(COC3OC(COC4OCC(O)(CO)C4O)C(O)C(O)C3O)C1C2 (stereo not given) | inactive [at 17.4 µM] |
| CC(=O)C=C=C1C(C)(C)CC(O[C@@H]2O[C@H](CO)[C@@H](O)[C@H](O)[C@H]2O)CC1(C)O (stereo not given in full) | inactive |
| COc1ccc(-c2ccc(-c3cn(C(=O)N4CCCCC4c4ccccc4)nn3)cc2)cc1 (stereo not given) | inactive |
| OC1COC(OCC2OC(OCCc3ccccc3)C(O)C(O)C2O)C(O)C1O (stereo not given) | inactive [at 17.4 µM] |
| OC[C@H]1O[C@@H](O[C@H]2[C@H](OCCc3ccccc3)O[C@H](CO)[C@@H](O)[C@@H]2O)[C@H](O)[C@@H](O)[C@@H]1O | inactive [at 17.4 µM] |
| O=S(=O)(NC1CCC(c2cc(F)ccc2F)(S(=O)(=O)c2ccc(Cl)cc2)CC1)C(F)(F)F (stereo not given) | inactive |
| CC1OC(OC2C(CO)OC(OCC3OC(OC(=O)C45CCC(C)(C)CC4C4=CCC6C7(C)CCC(OC8OC(C(=O)O)C(O)C(OC9OC(CO)C(O)C(O)C9O)C8O)C(C)(C)C7CCC6(C)C4(C)CC5)C(O)C(O)C3O)C(O)C2O)C(O)C(O)C1O (stereo not given) | inactive [at 9.27 µM] |
| COc1cc(COC2OC(CO)C(O)C(O)C2O)cc(OC)c1O (stereo not given) | inactive |
| Nc1ncnc2c1ncn2[C@H]1O[C@@H](C(=O)N2CCN(CC(=O)Nc3cccc4c3CNC4=O)CC2)[C@H](O)[C@@H]1O | inactive |
